Results as given in the supplement of paper PMC10849652.
Of roughly 8,800 targets only a part is listed; those with a hit were picked by preference. About 0.5% of all pairs of compound and target were hits.

Columns and labels:
Assay in all cases: log2 fold change, soluble protein after heating vs DMSO (PISA); higher = thermal stabilisation; K562 lysate, 10 uM; active = over 0.2 and 3.5 SD of the protein, either way, in both replicates (recomputed)
[1] = compound: C#Cc1cccc(Nc2ncnc3cc(OCCOC)c(OCCOC)cc23)c1 [erlotinib]
Method in brief: (§1)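 K562 pellets were dounce-homogenised in PBS pH 7.4 with 1 mM MgCl2, and the crude extract at 1 mg/mL protein was treated with 10 μM compound for 30 min. Aliquots were heated for 3 min across 48°C-58°C, pooled, and brought to 0.5% NP-40 at 4°C; soluble protein was the supernatant after 21,000xg for 90 min. Soluble protein was quantified by TMTpro 16plex LC-MS/MS with channel sums equalised, and reported as log2 fold change in thermal stability against DMSO controls, with values from duplicates.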

[2] = compound: C/C(=N\NC(=O)C1=CC(=CC=C1)S(=O)(=O)N2CCOCC2)/C3=C(C=CC(=C3)Cl)O
Method in brief: as §1

[3] = compound: C1=CC(=CC=C1C2=NC3=C(N2)C=C(C=C3)C(=O)N)OC4=CC=C(C=C4)Cl
Method in brief: as §1

[4] = compound: C1=CC2=C(C=CC(=C2)/C=C\3/C(=O)NC(=NCC4=CC=CS4)S3)N=C1
Method in brief: as §1

[5] = compound: C1=CC2=NC=CN=C2C=C1/C=C/3\C(=O)NC(=O)S3
Method in brief: as §1

[6] = compound: C1=CC=C(C=C1)C2=NC(=C(N2)C3=CC=NC=C3)C4=CC(=C(C=C4)Cl)O
Method in brief: as §1

[7] = compound: C1=CC=C2C(=C1)C3=NNC4=CC=CC(=C43)C2=O
Method in brief: as §1

[8] = compound: C1CCN(C1)C(=O)NC2=CC=CC(=C2)NC3=NC=C(C(=N3)NCCC4=CN=CN4)Br
Method in brief: as §1

[9] = compound: C1CN(CCC1(CC2=CC=C(C=C2)Cl)N)C3=NC=NC4=C3C=CN4
Method in brief: as §1

[10] = compound: C1COCCN1CCN2C3=CC=CC=C3N=C2NC(=O)C4=CC(=CC=C4)[N+](=O)[O-] [IRAK-1-4 Inhibitor I]
Method in brief: as §1

[11] = compound: C=CC(=O)N1CCC[C@@H](n2nc(-c3ccc(Oc4ccccc4)cc3)c3c(N)ncnc32)C1 [ibrutinib]
Method in brief: as §1

[12] = compound: CC(=O)c1cnc2ccc(-c3cc(Cl)c(O)c(Cl)c3)nc2c1N[C@H]1CC[C@H](CN(C)C)CC1
Method in brief: as §1

[13] = compound: CC(C)(C)Cn1c(N)nc2ccc(-c3[nH]c(C(C)(C)C)nc3-c3ccc(F)cc3)nc21 [ralimetinib]
Method in brief: as §1

[14] = compound: CC(C)(O)CC(=O)NCCn1ccc2ncnc(Nc3ccc(Oc4cccc(C(F)(F)F)c4)c(Cl)c3)c21
Method in brief: as §1

[15] = compound: CC(C)C1=C2N=C(C=C(N2N=C1)NCC3=CC=CC=C3)NCCCCCCN
Method in brief: as §1

[16] = compound: CC1=C(C(CC(=O)N1)C2=CC=C(C=C2)C(F)(F)F)C(=O)NC3=C(C=C4C(=C3)C=NN4)F
Method in brief: as §1

[17] = compound: CC1=C(C2=C(C=C1)C(=O)C3=CC=CC=C3N2CCCN)C
Method in brief: as §1

[18] = compound: CC1=C(C=C(C=C1)NC(=O)C2=CC(=CC=C2)C(C)(C)C#N)NC3=CC4=C(C=C3)N=CN(C4=O)C
Method in brief: as §1

[19] = compound: CC1=C(C=C(C=C1)NC(=O)C2=CC(=CC=C2)N(C)C)NC(=O)C3=CC=C(C=C3)O
Method in brief: as §1

[20] = compound: CC1=CC=C(C=C1)SC2=C3C=C(SC3=CN=C2)C(=O)N
Method in brief: as §1

Measured: log2 fold change

HDAC1 (UniProt Q13547)
Sequence of UniProt Q13547 (Q13547 whole entry, looked up): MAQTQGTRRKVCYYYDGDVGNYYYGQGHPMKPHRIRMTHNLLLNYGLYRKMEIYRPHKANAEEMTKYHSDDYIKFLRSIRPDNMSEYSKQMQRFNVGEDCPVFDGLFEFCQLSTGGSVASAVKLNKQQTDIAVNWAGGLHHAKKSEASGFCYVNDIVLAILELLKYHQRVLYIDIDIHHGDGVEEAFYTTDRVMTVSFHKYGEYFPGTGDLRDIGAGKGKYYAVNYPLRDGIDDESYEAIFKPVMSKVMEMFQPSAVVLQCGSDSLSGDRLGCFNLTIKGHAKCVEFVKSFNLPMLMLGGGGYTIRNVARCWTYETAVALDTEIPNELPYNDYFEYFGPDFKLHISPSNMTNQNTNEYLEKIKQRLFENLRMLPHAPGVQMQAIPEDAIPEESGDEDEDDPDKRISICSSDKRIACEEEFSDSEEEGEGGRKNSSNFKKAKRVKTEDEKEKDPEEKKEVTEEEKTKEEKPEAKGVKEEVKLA
inactive: [1] 0 | [2] -0.046 | [3] -0.012 | [4] 0.015 | [5] 0.003 | [6] -0.013 | [7] -0.024 | [8] -0.014 | [9] -0.036 | [10] -0.043 | [11] -0.026 | [12] -0.001 | [13] 0.031 | [14] 0.01 | [15] -0.001 | [16] 0.001 | [17] -0.008 | [18] -0.022 | [19] 0.008 | [20] 0.011

IFNGR1 (UniProt P15260)
inactive: [1] 0.06 | [2] -0.064 | [3] 0.07 | [4] -0.134 | [5] -0.127 | [6] -0.021 | [7] -0.264 | [8] -0.075 | [9] 0.073 | [10] 0.107 | [11] -0.033 | [12] -0.12 | [13] -0.018 | [14] -0.256 | [15] -0.014 | [16] 0.162 | [17] -0.077 | [18] 0.017 | [19] 0.073 | [20] -0.213

GNE isoform 2 (UniProt Q9Y223)
inactive: [1] 0.035 | [2] -0.067 | [3] -0.042 | [4] -0.032 | [5] 0.011 | [6] 0.064 | [7] -0.031 | [8] -0.024 | [9] 0.023 | [10] -0.042 | [11] -0.036 | [12] 0.009 | [13] 0.033 | [14] -0.036 | [15] -0.007 | [16] -0.011 | [17] -0.036 | [18] -0.001 | [19] 0.069 | [20] 0.009

IMMT (UniProt Q16891)
inactive: [1] 0.008 | [2] 0.058 | [3] -0.176 | [4] 0.035 | [5] 0.024 | [6] -0.001 | [7] -0.031 | [8] 0.016 | [9] -0.026 | [10] -0.007 | [11] -0.015 | [12] 0.006 | [13] -0.018 | [14] -0.045 | [15] -0.017 | [16] -0.007 | [17] 0.038 | [18] 0.003 | [19] 0.011 | [20] 0.031

HNRNPH2 (UniProt P55795)
Sequence of UniProt P55795 (P55795 whole entry, looked up): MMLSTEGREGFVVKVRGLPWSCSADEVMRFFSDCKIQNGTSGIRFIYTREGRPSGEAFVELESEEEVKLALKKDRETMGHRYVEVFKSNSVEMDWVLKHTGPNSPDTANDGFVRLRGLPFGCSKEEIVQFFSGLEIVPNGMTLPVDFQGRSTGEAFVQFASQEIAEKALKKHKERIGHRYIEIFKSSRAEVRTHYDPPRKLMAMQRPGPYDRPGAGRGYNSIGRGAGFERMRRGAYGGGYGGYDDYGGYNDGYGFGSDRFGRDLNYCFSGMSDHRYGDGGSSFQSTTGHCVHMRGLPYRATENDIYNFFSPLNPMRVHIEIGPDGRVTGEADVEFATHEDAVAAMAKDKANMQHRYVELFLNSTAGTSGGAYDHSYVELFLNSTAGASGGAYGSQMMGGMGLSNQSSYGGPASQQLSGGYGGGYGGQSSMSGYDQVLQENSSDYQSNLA
inactive: [1] -0.035 | [2] 0.112 | [3] 0.028 | [4] -0.047 | [5] 0.02 | [6] 0.038 | [7] -0.015 | [8] 0.01 | [9] -0.013 | [10] 0 | [11] 0.017 | [12] 0 | [13] -0.03 | [14] -0.023 | [15] -0.01 | [16] 0.056 | [17] 0.024 | [18] 0.081 | [19] 0.053 | [20] 0.029

HDAC10 (UniProt Q969S8)
Sequence of UniProt Q969S8 (Q969S8 whole entry, looked up): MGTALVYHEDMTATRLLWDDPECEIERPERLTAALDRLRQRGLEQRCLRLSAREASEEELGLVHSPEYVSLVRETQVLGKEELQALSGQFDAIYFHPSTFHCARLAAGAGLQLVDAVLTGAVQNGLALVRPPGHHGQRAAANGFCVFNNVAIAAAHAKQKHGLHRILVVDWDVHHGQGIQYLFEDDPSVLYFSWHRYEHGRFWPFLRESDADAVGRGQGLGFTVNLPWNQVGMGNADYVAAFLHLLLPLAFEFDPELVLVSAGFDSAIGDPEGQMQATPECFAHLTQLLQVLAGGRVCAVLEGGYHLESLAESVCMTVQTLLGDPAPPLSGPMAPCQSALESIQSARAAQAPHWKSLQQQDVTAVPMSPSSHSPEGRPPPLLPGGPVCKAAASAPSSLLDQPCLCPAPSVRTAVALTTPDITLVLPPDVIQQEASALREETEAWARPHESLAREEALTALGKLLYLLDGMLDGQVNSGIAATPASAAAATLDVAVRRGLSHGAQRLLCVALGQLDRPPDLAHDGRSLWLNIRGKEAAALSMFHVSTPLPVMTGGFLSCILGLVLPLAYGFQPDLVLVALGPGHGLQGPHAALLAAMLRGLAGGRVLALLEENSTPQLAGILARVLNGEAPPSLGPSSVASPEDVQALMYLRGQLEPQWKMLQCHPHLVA
inactive: [1] 0.064 | [2] 0.126 | [3] 0.035 | [4] -0.155 | [5] -0.201 | [6] -0.111 | [7] -0.043 | [8] -0.204 | [9] 0.053 | [10] 0.016 | [11] -0.038 | [12] 0.019 | [13] -0.106 | [14] 0.144 | [15] -0.207 | [16] -0.11 | [17] -0.088 | [18] 0.037 | [19] 0.022 | [20] 0.017

HNRNPM (UniProt P52272)
inactive: [1] -0.015 | [2] -0.046 | [3] 0.004 | [4] -0.022 | [5] 0.051 | [6] -0.036 | [7] -0.039 | [8] -0.022 | [9] -0.003 | [10] 0.005 | [11] -0.031 | [12] 0.024 | [13] 0.034 | [14] -0.048 | [15] 0.02 | [16] 0.051 | [17] 0.062 | [18] -0.183 | [19] 0.021 | [20] 0.007

GON4L (UniProt Q3T8J9)
inactive: [1] -0.003 | [2] 0.016 | [3] 0.061 | [4] -0.038 | [5] -0.074 | [6] 0.053 | [7] 0.057 | [8] 0.026 | [9] -0.052 | [10] -0.039 | [11] 0.026 | [12] 0.022 | [13] 0.029 | [14] -0.042 | [15] -0.04 | [16] -0.02 | [17] -0.017 | [18] 0.01 | [19] 0.002 | [20] -0.044

HAUS3 (UniProt Q68CZ6)
Sequence of UniProt Q68CZ6 (Q68CZ6 whole entry, looked up): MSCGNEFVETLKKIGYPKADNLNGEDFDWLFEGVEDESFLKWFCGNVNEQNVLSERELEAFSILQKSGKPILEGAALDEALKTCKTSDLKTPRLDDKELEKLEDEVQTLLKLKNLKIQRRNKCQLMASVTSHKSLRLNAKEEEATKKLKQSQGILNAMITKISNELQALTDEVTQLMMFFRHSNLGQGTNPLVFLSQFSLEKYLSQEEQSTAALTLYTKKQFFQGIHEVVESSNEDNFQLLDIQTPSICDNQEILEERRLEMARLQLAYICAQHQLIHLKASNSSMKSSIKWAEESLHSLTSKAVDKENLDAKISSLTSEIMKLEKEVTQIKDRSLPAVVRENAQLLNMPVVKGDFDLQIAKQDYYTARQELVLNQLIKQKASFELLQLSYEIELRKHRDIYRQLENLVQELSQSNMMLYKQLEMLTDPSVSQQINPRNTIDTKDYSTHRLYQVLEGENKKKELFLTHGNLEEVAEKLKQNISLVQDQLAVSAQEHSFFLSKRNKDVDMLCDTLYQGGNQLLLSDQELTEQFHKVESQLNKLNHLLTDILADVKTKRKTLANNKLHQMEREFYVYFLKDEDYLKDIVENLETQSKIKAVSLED
inactive: [1] 0.022 | [2] 0.01 | [3] -0.033 | [4] 0.016 | [5] -0.028 | [6] 0.004 | [7] -0.06 | [8] -0.045 | [9] 0.019 | [10] 0.025 | [11] -0.025 | [12] -0.021 | [13] 0.009 | [14] -0.019 | [15] 0.001 | [16] 0.022 | [17] 0.026 | [18] 0.014 | [19] 0.025 | [20] 0.025

INTS10 (UniProt Q9NVR2)
Sequence of UniProt Q9NVR2 (Q9NVR2 whole entry, looked up): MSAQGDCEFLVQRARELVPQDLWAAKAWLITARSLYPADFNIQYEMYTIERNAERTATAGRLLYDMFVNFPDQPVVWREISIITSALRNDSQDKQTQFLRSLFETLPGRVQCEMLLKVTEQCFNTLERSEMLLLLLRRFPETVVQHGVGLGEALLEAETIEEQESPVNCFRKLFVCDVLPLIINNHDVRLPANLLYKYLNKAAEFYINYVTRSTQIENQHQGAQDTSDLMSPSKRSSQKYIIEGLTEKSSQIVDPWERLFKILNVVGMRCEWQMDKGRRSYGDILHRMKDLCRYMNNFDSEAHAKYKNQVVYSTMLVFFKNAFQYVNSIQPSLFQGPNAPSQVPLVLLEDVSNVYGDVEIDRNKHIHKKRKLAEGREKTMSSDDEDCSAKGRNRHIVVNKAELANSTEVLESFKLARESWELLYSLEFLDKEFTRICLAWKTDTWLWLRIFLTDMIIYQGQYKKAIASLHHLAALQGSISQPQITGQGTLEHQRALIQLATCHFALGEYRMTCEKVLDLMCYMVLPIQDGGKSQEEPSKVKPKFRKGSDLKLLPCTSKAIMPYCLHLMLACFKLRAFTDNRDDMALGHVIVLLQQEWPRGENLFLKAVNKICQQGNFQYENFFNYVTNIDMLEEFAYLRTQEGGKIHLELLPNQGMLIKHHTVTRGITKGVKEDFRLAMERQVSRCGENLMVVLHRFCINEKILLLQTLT
inactive: [1] 0.008 | [2] 0.056 | [3] -0.001 | [4] 0.061 | [5] -0.044 | [6] 0.026 | [7] -0.061 | [8] -0.006 | [9] 0.044 | [10] -0.004 | [11] 0.079 | [12] 0.021 | [13] 0.01 | [14] -0.02 | [15] -0.023 | [16] 0.036 | [17] 0 | [18] 0.002 | [19] -0.014 | [20] 0.036

HEATR3 (UniProt Q7Z4Q2)
Sequence of UniProt Q7Z4Q2 (Q7Z4Q2 whole entry, looked up): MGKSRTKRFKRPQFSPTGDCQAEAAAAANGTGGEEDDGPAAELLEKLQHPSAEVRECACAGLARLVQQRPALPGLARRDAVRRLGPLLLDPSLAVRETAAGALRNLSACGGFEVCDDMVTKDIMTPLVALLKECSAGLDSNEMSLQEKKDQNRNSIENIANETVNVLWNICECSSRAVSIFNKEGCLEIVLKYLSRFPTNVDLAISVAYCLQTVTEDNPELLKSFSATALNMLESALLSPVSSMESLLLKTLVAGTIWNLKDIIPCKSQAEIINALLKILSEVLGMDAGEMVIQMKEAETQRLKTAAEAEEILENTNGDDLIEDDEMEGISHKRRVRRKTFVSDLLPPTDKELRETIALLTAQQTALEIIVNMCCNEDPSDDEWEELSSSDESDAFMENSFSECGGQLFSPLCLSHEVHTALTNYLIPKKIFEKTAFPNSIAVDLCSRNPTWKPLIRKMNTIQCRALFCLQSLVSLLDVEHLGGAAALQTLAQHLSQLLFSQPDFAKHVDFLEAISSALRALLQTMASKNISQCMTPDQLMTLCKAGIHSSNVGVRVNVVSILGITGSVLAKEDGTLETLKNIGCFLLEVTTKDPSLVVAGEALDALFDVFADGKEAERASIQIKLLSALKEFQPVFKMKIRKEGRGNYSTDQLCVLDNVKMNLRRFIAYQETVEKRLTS
inactive: [1] 0.002 | [2] 0.029 | [3] -0.064 | [4] -0.015 | [5] 0.02 | [6] -0.022 | [7] -0.052 | [8] -0.002 | [9] 0.006 | [10] -0.001 | [11] 0.026 | [12] -0.008 | [13] 0.037 | [14] -0.048 | [15] -0.01 | [16] -0.001 | [17] -0.015 | [18] 0.004 | [19] -0.027 | [20] 0.023

GNL3 (UniProt Q9BVP2)
Sequence of UniProt Q9BVP2 (Q9BVP2 whole entry, looked up): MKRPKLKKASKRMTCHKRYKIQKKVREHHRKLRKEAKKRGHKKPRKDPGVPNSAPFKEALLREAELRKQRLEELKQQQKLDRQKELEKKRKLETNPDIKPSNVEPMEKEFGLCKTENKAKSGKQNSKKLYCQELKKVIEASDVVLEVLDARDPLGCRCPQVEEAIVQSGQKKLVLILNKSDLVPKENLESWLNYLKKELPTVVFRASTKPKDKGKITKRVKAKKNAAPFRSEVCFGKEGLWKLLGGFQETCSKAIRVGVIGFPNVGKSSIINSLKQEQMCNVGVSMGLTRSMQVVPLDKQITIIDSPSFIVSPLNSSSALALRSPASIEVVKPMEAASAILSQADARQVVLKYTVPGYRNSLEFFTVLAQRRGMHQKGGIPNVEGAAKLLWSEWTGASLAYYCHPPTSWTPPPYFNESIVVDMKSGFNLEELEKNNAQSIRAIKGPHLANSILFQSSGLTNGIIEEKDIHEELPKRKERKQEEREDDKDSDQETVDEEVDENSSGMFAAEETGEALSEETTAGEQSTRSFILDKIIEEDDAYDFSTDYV
inactive: [1] 0.004 | [2] -0.072 | [3] 0.002 | [4] 0.009 | [5] -0.062 | [6] 0.015 | [7] -0.011 | [8] 0.021 | [9] 0.014 | [10] 0.033 | [11] 0.023 | [12] -0.063 | [13] -0.026 | [14] -0.021 | [15] 0.05 | [16] -0.005 | [17] -0.073 | [18] 0.009 | [19] -0.007 | [20] -0.057

HECTD4 (UniProt J3KPF0)
inactive: [1] 0.076 | [2] -0.002 | [3] 0.035 | [4] -0.125 | [5] -0.02 | [6] 0.024 | [7] -0.055 | [8] -0.027 | [9] 0.01 | [10] -0.009 | [11] 0.017 | [12] -0.024 | [13] 0.001 | [14] 0.007 | [15] -0.032 | [16] -0.028 | [17] -0.036 | [18] 0.032 | [19] 0.021 | [20] 0.009

KCTD20 (UniProt Q7Z5Y7)
inactive: [1] 0.072 | [2] -0.145 | [3] -0.006 | [4] 0 | [5] 0.001 | [6] 0.063 | [7] 0.038 | [8] 0.081 | [9] 0.083 | [10] 0.048 | [11] 0.109 | [12] 0.071 | [13] 0.099 | [14] -0.009 | [15] 0.044 | [16] 0.062 | [17] 0.034 | [18] -0.001 | [19] 0.105 | [20] -0.051

IRF2BPL (UniProt Q9H1B7)
Sequence of UniProt Q9H1B7 (Q9H1B7 whole entry, looked up): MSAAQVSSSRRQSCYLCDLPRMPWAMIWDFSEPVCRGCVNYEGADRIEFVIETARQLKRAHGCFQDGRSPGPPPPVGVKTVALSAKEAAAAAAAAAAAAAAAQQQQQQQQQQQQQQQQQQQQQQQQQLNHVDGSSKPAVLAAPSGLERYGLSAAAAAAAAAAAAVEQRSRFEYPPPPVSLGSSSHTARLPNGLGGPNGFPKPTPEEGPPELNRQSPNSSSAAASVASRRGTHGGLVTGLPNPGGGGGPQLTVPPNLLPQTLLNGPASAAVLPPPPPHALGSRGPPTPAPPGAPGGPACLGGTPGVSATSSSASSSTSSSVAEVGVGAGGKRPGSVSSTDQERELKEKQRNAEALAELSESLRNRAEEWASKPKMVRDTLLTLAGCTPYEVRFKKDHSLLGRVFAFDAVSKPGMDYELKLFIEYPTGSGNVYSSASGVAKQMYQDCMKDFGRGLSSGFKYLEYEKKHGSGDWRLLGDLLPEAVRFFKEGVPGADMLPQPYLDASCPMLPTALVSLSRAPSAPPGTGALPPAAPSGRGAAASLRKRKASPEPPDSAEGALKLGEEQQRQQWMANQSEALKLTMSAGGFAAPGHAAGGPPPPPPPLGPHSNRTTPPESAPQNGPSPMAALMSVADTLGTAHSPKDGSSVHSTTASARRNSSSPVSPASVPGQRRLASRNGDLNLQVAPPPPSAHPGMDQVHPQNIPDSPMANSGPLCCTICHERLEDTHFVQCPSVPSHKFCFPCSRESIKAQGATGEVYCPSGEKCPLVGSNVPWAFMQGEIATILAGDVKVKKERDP
inactive: [1] 0.024 | [2] 0.102 | [3] 0.037 | [4] 0.022 | [5] -0.034 | [6] 0.002 | [7] -0.008 | [8] -0.002 | [9] 0.027 | [10] -0.027 | [11] 0.052 | [12] 0.004 | [13] 0.039 | [14] 0.026 | [15] -0.026 | [16] 0.02 | [17] -0.018 | [18] 0.045 | [19] 0.029 | [20] -0.038
